Hits are enriched below; roughly 19% of the tested compounds scored in any of these assays.
DT40 TDP1 CPT: growth inhibition of DT40 Tdp1-/-;hTDP1 cells with camptothecin (screen for TDP1 inhibitors); chicken DT40 Tdp1-/-;hTDP1 cells + 20 nM CPT, ATP luminescence, 48 h; Potency, µM (titrated, usually from 46.2 µM), inactives show at the top dose activity change, negative = growth inhibition, usual class: inhibitors; 12% of 420,000 active; AID 686979; note: potency is the fitted concentration of half-maximal effect; nearly all actives have a fitted effect of over 55% in size
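Cell growth measured by CellTiter-Glo luminescence after a minimum 48 h, 37 C compound exposure with 20 nM CPT in Tdp1-knockout DT40 cells stably expressing hTDP1, seeded 400/well; qHTS titration format.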
TDP1 cell noCPT: qHTS for Inhibitors of human tyrosyl-DNA phosphodiesterase 1 (TDP1): qHTS in cells in absence of CPT | Potency, µM (highest dose often 46.2 µM), for the others: at the top dose activity change, negative = growth inhibition, actives largely listed as inhibitors | DT40 Tdp1-/- hTDP1 cells, no CPT, ATP luminescence, 48 h | AID 686978, 2013 | 15% of 420,000 active; note: potency is the fitted concentration of half-maximal effect; nearly all actives have a fitted effect of over 55% in size
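No-CPT arm: Tdp1-/-;hTDP1 DT40 cells (400/well) plus compounds, incubated ≥48 hr at 37 °C. Readout CellTiter-Glo luminescence.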
IL-1B inflam inh: blocks inflammasome-driven IL-1 beta release; THP-1 LPS/ATP IL-1B secretion, AlphaLISA, 16 h; hits give low values; activity change, % at 57.5 µM; 4.7% of 360,000 active; AID 743279; in the data active = activity change below about -50%; inconclusive = mostly about -30% to -49%
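Secreted IL-1B measured by AlphaLISA bead assay after 16 h compound exposure of THP-1 cells; compounds (final up to 57.5 uM) added 1 h before LPS (250 ng/mL) and ATP (1.25 mM) stimulation; lower signal means less secretion.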
HT1080-NT tox: kills 2HG-producing HT-1080-NT fibrosarcoma cells; HT-1080-NT fibrosarcoma viability, CellTiter-Glo ATP luminescence, 48 h; Potency, µM (titrated, usually from 46.1 µM), inactives show top-dose activity, negative = less viability, hits mostly cytotoxic; 1.6% of 360,000 active; AID 686970;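 note: NT is the 2HG producing partner of a matched IDH1 knockdown line; potency is the fitted concentration of half-maximal effect; 0% = DMSO-treated cells and -100% = media-only wells without cells; nearly all actives have a fitted effect of over 55% in size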
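Viability by CellTiter-Glo luminescence after 48 h compound exposure at 37C of HT-1080-NT cells (750/well, RPMI, 5% FBS). % activity scaled between DMSO wells and medium-only wells, then curve-fitted and categorized by curve class.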
HT1080 IDH1KD tx: kills HT-1080 cells with IDH1 knockdown; HT-1080 IDH1 knockdown viability, ATP luminescence, 48 h; Potency, µM (top dose mostly 46.1 µM), without a hit: at the highest dose activity, negative = toxicity, hits mostly cytotoxic; 2% of 360,000 active; AID 686971;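 note: potency is the fitted concentration of half-maximal effect; 0% = DMSO wells and -100% = cell-free medium wells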
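Cytotoxicity counter-line: IDH1KD HT-1080, 48 h, CellTiter-Glo. Curves classed by r2, magnitude and activity.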
* = called active by the depositor; u = inconclusive; x = not tested or not shown; ! = a repeat was not active; [ ] = dose if it differs, or a comment. Unless noted, calls come from the whole dose curve; as a rule, active = well fitted curve in the direction sought with a large enough effect; inconclusive = small, poorly fitted or top-dose-only effect, or another doubt; inactive = no such curve, though single readings can be large; an effect the other way counts as inactive or inconclusive. Unless noted, % is set by controls: 0 for no effect and ±100 for the full control effect.

SMILES | DT40 TDP1 CPT | TDP1 cell noCPT | IL-1B inflam inh | HT1080-NT tox | HT1080 IDH1KD tx
C[C@]12CCC3C(CC[C@H]4C[C@@H](O)CC[C@]34C)C1CC[C@@H]2OC(=O)[C@H](N)CCCCN (stereo partly drawn) | u | u | -72.3* | -21.7% | -0.7%
NC(N)=Nc1ccc2[nH]c3c(c2c1)C[C@@]1(O)[C@H]2Cc4ccc(O)c5c4[C@@]1(CCN2CC1CC1)C3O5 (stereo partly drawn) | -6.5% | -8.4% | -19.7 | 11.7% | -5.9%
O=C(Nc1ccc2c(c1)OCO2)c1cccn(Cc2cccc(F)c2)c1=O | -13.3% | -17.6% | x | x | x
CC1NCCOC1c1ccccc1 (stereo not drawn) | -0.7% | -6.4% | x | x | x
O=C(NP(=O)(N1CC1)N1CC1)c1cc(I)ccc1I | 1.46µM* | 2.31µM* | 24.3 | -0.7% | -5.5%
CN1CCc2nc3sc(C(=O)NC(C)(C)C)c(N)c3cc2C1 | 5.0% | -3.5% | -12.6 | -2.0% | -4.1%
COC(=O)C1=C(c2ccc3ccccc3c2)C[C@@H]2CC[C@H]1N2C(=O)N1CCCCC1 | 2.31µM* | 1.84µM* | 17.0 | -0.2% | -10.5%
CCN(CC)C(=O)N[C@H]1C[C@@H]2c3cccc4[nH]cc(c34)C[C@H]2N(C)C1 | u | -38.6% | -1.9 | -12.3% | -3.4%
Cn1c(O)c(C=NC2CC(C)(C)NC(C)(C)C2)c(=O)n(C)c1=O | 2.6% | -6.3% | -8.4 | 3.7% | 14.2%
C=CCn1c(O)c(/C(C)=N/N2CCCCC2)c(=O)[nH]c1=O | 18.1% | -15.3% | x | 13.7% | 16.7%
COc1cccc2cc(-c3cc(=O)oc4ccc(OC(=O)N(C)C)cc34)oc12 | u | -1.5% | -15.0 | 18.1% | 7.2%
CCOC(=O)NC(C)(C)Cc1ccc(Cl)cc1 | 4.9% | u | x | x | x
Nc1c(C(=O)OCC2CCCO2)c2nc3ccccc3nc2n1Cc1cccs1 (stereo not drawn) | u | 18.4µM* | -29.2 | u | u
O=P(Oc1ccc(-c2ccccc2)cc1)(N1CC1)N1CC1 | 2.06µM* | 9.2µM* | -6.7 | 11.0% | 1.2%
COC(=O)C1=C(c2ccc3ccccc3c2)C[C@@H]2CC[C@H]1N2C(=O)N1CCCC1 | 2.91µM* | 3.26µM* | -7.8 | -8.6% | -17.8%
CC(=O)O[C@@H]1CN2CCC1CC2 | -4.2% | -6.2% | x | x | x
COP(=S)(OC)Oc1ccc(SC)c(C)c1 | -11.4% | -11.6% | 8.0 | -2.0% | -1.1%
COc1cc([N+](=O)[O-])c2nc(C)ccc2c1[N+](=O)[O-] | 9.2µM* | 10.3µM* | -2.5 | u | u
COC(=O)C1=C(c2ccc(-c3ccccc3)c(F)c2)C[C@@H]2CC[C@H]1N2C(=O)NCCOc1ccccc1 | 20.6µM* | 20.6µM* | -17.6 | -14.3% | -14.6%
CCC1(CCC(C)C)C(=O)NC(=S)NC1=O | 6.8% | -5.1% | 10.3 | 5.1% | 11.5%
CC(C)c1c(C(=O)N(C)Cc2cccc3ncccc23)cnn1-c1nccc(-c2ccccc2F)n1 | 4.11µM* | 8.2µM* | x | x | x
COC(=O)C1=C(c2ccc(OC)c(OC)c2)C[C@@H]2CC[C@H]1N2C(=O)N1CCC(O)CC1 | -10.5% | -13.6% | 10.7 | 15.2% | 15.2%
CCOP(=O)(NC(C)C)Oc1ccc(SC)c(C)c1 (stereo not drawn) | 21.7µM* | 21.7µM*! | -2.4 | 9.4% | 5.9%
CC(=O)N(C)C1=Nc2ccc(Cl)cc2C(c2ccccc2)=[N+]([O-])C1 | 0.0% | u | -24.4 | 11.6% | 0.8%
O=C(Nc1ccc(F)c([N+](=O)[O-])c1)N1C[C@H]2C[C@@H](C1)c1cccc(=O)n1C2 | -29.7% | 20.4% | -27.0 | 0.9% | 4.2%
SMILES | DT40 TDP1 CPT | TDP1 cell noCPT | IL-1B inflam inh | HT1080-NT tox | HT1080 IDH1KD tx
CCC(C)/C=C(C)/C=C/C1=CC2=C(Cl)C(=O)C(C)(OC(C)=O)C(=O)C2=CO1 (stereo not drawn) | 14.6µM* | u | 33.1 | -16.7% | -21.3%
COC(=O)C1=C(c2cccc(OCc3ccccc3)c2)C[C@@H]2CC[C@H]1N2C(=O)NCc1ccccc1OC | u | 23.1µM* | u | -6.1% | -11.9%
CC(C)CNC(=O)c1c(N)n(Cc2ccco2)c2nc3ccccc3nc12 | u | u | -72.8* | u | u
CC(C)NC(=O)NC1C2CC3CC(C2)CC1C3 (stereo not drawn) | -23.1% | u | 37.6 | 9.1% | 5.6%
Cc1ccc(S(=O)(=O)c2nnn3c2nc(N2CCC(C(N)=O)CC2)c2cc(Cl)ccc23)cc1C | 20.6µM* | 5.17µM* | x | x | x
CC(C)CNC(=O)c1c(N)n(Cc2ccc3c(c2)OCO3)c2nc3ccccc3nc12 | u | u | u | 20.6µM* | 16.4µM*
O=C(COc1ccc(Br)cc1)Nc1ccc(Cl)cc1C(=O)c1ccccc1 | -3.1% | -14.9% | x | x | x
O=[N+]([O-])c1cccc(NP(=O)(N2CC2)N2CC2)c1 | 2.06µM* | 6.51µM* | -3.0 | -1.2% | -2.1%
CCOc1ccc(NCc2cccn2-c2nnc(N3CCC(C(=O)NCc4ccc(C)cc4)CC3)s2)cc1 | 9.2µM* | 7.31µM* | x | x | x
COC(=O)C1=C(c2ccc3ccccc3c2)C[C@@H]2CC[C@H]1N2C(=O)N1CCOCC1 | u | 5.8µM* | 14.4 | -10.2% | -18.0%
Cn1c(=O)oc2cc(S(=O)(=O)NCCN3CCN(c4ccccc4)CC3)ccc21 | u | -26.3% | 11.4 | 7.3% | 2.9%
CC(C)C(O)(C(=O)OC[C@@H]1CC[N+]2([O-])CCCC12)C(C)O (stereo partly drawn) | -5.2%[9.04 µM] | 5.2%[9.04 µM] | x | x | x
O=C(NN=Cc1ccc(N(CCCl)CCCl)cc1)c1cccc([N+](=O)[O-])c1 | u | u | -5.0 | -25.6% | u
CN(C)CCCN=Cc1c(O)n(CCc2ccc(F)cc2)c(=O)[nH]c1=O | -11.5% | -6.2% | -1.3 | 4.3% | 4.8%
CC12CCC3C(=CCc4cc(O)ccc43)C1CCC2=O (stereo not drawn) | u | -33.5% | x | x | x
CC(=O)OC1CCC2(C)C(CC(=O)C3C2CCC2(C)C(OC(C)=O)CCC32)C1 (stereo not drawn) | u | u | 1.5 | -0.2% | 10.8%
O=c1c2ccccc2nc(Cc2ccccc2)n1-c1cccc(O)c1 | 14.6µM* | 20.6µM* | -20.3 | -11.1% | -10.0%
COC(=O)C1=C(c2c(C)noc2C)C[C@@H]2CC[C@H]1N2C(=O)N1CCCC1 | -1.9% | 3.0% | 12.5 | 21.1% | u
c1ccc(-c2nc(N3CCOCC3)s[n+]2-c2ccccc2)cc1 | 14.6µM* | u | 0.0 | 8.2% | 16.8%
COc1ccccc1Sc1ccccc1CC(C)N (stereo not drawn) | 14.6µM* | 18.4µM* | -55.9* | -18.2% | -15.6%

Bioassay records deposited in PubChem by National Center for Advancing Translational Sciences (NCATS).
